Test results published in PubChem BioAssay (NCI).
About 83,000 compounds went through this panel and 20% of them were active in at least one assay; those are over-represented in the sample as a whole.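 Negative percent growth values reflect cell death: -40 means 40% of the cells present at the start died, and -100 means all died.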 A number with no mark means an inactive call. Calls of active or inactive are those of the source. Rule for the calls: active = growth percent below 10; inactive = the rest.

How the values were obtained:
Test in all cases: NCI-60 one-dose screen, 48 h (100 = growth as untreated, 0 = no growth, -100 = all killed)
[1] = test system: SK-MEL-2 melanoma; settings: 10 µM unless noted
[2] = test system: EKVX NSCLC; settings: 10 µM unless noted
[3] = test system: SN12C renal; settings: 10 µM unless noted
[4] = test system: UO-31 renal; settings: 10 µM unless noted
[5] = test system: TK-10 renal; settings: 10 µM unless noted
[6] = test system: ACHN renal; settings: 10 µM unless noted
[7] = test system: CAKI-1 renal; settings: 10 µM
[8] = test system: A498 renal; settings: 10 µM unless noted
[9] = test system: CCRF-CEM leukemia; settings: 10 µM unless noted
[10] = test system: MOLT-4 leukemia; settings: 10 µM unless noted
[11] = test system: SR leukemia; settings: 10 µM unless noted
[12] = test system: RPMI-8226 leukemia; settings: 10 µM unless noted
[13] = test system: OVCAR-8 ovarian; settings: 10 µM unless noted
[14] = test system: OVCAR-5 ovarian; settings: 10 µM unless noted
[15] = test system: OVCAR-4 ovarian; settings: 10 µM unless noted
[16] = test system: SK-OV-3 ovarian; settings: 10 µM unless noted
[17] = test system: IGROV1 ovarian; settings: 10 µM unless noted
[18] = test system: HS 578T breast; settings: 10 µM unless noted
[19] = test system: NCI/ADR-RES ovarian; settings: 10 µM unless noted
[20] = test system: OVCAR-3 ovarian; settings: 10 µM unless noted

Structure (SMILES)	growth [1]	growth [2]	growth [3]	growth [4]	growth [5]	growth [6]	growth [7]	growth [8]	growth [9]	growth [10]	growth [11]	growth [12]	growth [13]	growth [14]	growth [15]	growth [16]	growth [17]	growth [18]	growth [19]	growth [20]
CC1CCN(S(=O)(=O)c2ncsc2-c2ccccc2)CC1	96.2%	74.7%	95.4%	86.9%	127%	87%	77.4%	81.6%	74.2%	66.7%	55.7%	25.5%	101%	94.8%	88.5%	95%	94.2%	40.3%	90%	–
Cc1ccc(/C=C/CC(=O)Nc2ccc(C(=O)Nc3ccc(F)cc3N)cc2)cn1	60.7%	63.4%	73.5%	58.9%	34.9%	80.8%	57.2%	38.9%	23.3%	45.1%	46.1%	19.8%	48.4%	55.7%	62.1%	–	65.5%	56.7%	90%	79.5%
COc1ccc(/C=N\NC(=O)c2ccc3nc(-c4ccc(Br)cc4)[nH]c3c2)cc1	96.9%	39.6%	17.1%	75.9%	51.6%	35.1%	35%	82%	53.2%	61.9%	11.8%	42.1%	13.6%	79.2%	12.5%	62.8%	20%	14.8%	75.2%	–
O=C(NNc1nc2cc(F)c(F)cc2n2cccc12)c1cccnn1	19.3%	7.06% (active)	15.8%	13.3%	39.5%	10.2%	11.8%	14.2%	7.8% (active)	7.86% (active)	11.8%	9.62% (active)	19.8%	42.5%	4.78% (active)	–	14.4%	29.3%	-0.232% (active)	7.39% (active)
O=C(NNc1nc2cc(F)cc(F)c2n2cccc12)c1ncccn1	23.2%	11.1%	15.7%	16%	26%	9.54% (active)	17.4%	23.8%	7.19% (active)	13%	13.2%	12.7%	16.7%	40.5%	20.9%	–	14%	42.8%	-1.21% (active)	16.3%
COc1ccc(OC)c([C@H]2c3[nH]c4ccccc4c3C[C@H]3C(=O)N(CCCCCCC(=O)NO)CC(=O)N23)c1	86.6%	93.1%	84.9%	78.5%	101%	94.2%	78.4%	102%	46.1%	63.2%	36.7%	60.4%	73.9%	100%	80%	–	71.6%	93.5%	99.5%	76.3%
Clc1ccc(-c2nc3ccc(/C(=N\N=C\c4ccccc4)c4ccccc4)cc3[nH]2)cc1	96.1%	93.4%	93.4%	83.3%	95.9%	92.1%	77.2%	65.7%	71%	59.3%	72.9%	54.6%	85.6%	85.6%	77.8%	90.7%	104%	99.9%	87.8%	–
COc1cc(/C=N/n2cnc3oc(-c4ccccc4)cc3c2=N)cc(CN2CCCCC2)c1O	-38.5% (active)	-22.7% (active)	-78.8% (active)	-91.6% (active)	-82.5% (active)	-97.7% (active)	-94.2% (active)	15%	-6.9% (active)	2% (active)	28.9%	-30.4% (active)	-38.7% (active)	-81% (active)	-63.1% (active)	–	-82.5% (active)	-35.9% (active)	-0.827% (active)	114%
Oc1ccc(CSc2nnc(-c3ccccc3)n2-c2ccccc2)c2cccnc12	30.8%	18.5%	19.5%	-19.8% (active)	27.3%	6.88% (active)	10.5%	12.7%	9.93% (active)	15.6%	33.6%	10.9%	16.8%	43.7%	15.8%	–	9.4% (active)	9.17% (active)	8.58% (active)	6.38% (active)
COc1ccc(OC)c(NC2=C(Cl)C(=O)C(C)=C(C)C2=O)c1	95.7%	77.4%	92.8%	92.4%	172%	100%	94%	91.6%	12.9%	36%	96.5%	65.9%	95.6%	109%	55.5%	–	89.6%	92.8%	96.8%	92.3%
CC(C)SC1=NC(=C(C(=N1)NC2=ClC=CC=C2)C#N)C3=CC=CC=C3	125%	84%	36.7%	24.7%	112%	23.4%	64.5%	71.6%	63.4%	83.3%	69.3%	88.2%	46.8%	80.3%	-4.9% (active)	88.5%	-5.3% (active)	65.4%	52.7%	–
Cc1ccc(/C=C/CC(=O)Nc2ccc(C(=O)Nc3ccc(F)cc3N)nc2)cn1	31.3%	49.8%	57.6%	25.3%	6.58% (active)	31.6%	26.4%	-3.27% (active)	17.8%	18.1%	31.4%	8.53% (active)	29.1%	38.5%	43.9%	–	43.9%	35.6%	53.6%	59%
CC(C)Sc1nc(NC2CC2)c(C#N)c(-c2ccccc2)n1	124%	101%	57.8%	48.5%	123%	29.1%	68%	64.5%	85.1%	92.6%	96.5%	91%	84.9%	84.4%	-8.11% (active)	78.6%	19.8%	68.7%	74.5%	–
C#C[C@]1(O)CC[C@H]2[C@@H]3CC=C4c5sc(Nc6nc(C)cc(OC)n6)nc5CC[C@]4(C)[C@H]3CC[C@@]21C	58.2%	41.8%	73%	-1.87% (active)	121%	49.2%	19.2%	18.7%	12.7%	7.93% (active)	12.4%	-0.189% (active)	73.3%	78.8%	88.4%	47.5%	66%	-6.82% (active)	62.7%	–
CCn1c2ccc(/C=N/NS(=O)(=O)CCN(C)C)cc2c2cc(/C=N/NS(=O)(=O)CCN(C)C)ccc21	105%	110%	99.3%	88%	88.1%	97%	82.1%	69.8%	103%	103%	83.8%	99.8%	104%	100%	99.8%	104%	77.7%	91.1%	98.1%	–
Nc1c(C(=O)c2ccccc2)sc2nc(-c3cnccn3)cc(-c3cccs3)c12	111%	95.6%	95.2%	88.4%	106%	98.3%	89.9%	106%	100%	105%	105%	108%	103%	103%	106%	–	97.4%	98.8%	107%	108%
